Reference: article PMC4336329 (PLoS ONE, 2015)
Out of some 310,000 compounds screened, about 14,000 (4.5%) showed an effect of 50% or more. The effect is printed as a negative number. Shown is part of a subset that was picked to be rich in strong results.

Each molecule was assayed against human ether-à-go-go-related gene (hERG) potassium channel (human, UniProt Q12809) (assay: primary screen, population patch clamp on CHO cells stably expressing hERG; higher = less effect of the substance).
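Also: peak tail current of the secondary pulse compared with the same well before compound.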

Chain of human ether-à-go-go-related gene (hERG) potassium channel (Q12809 whole entry, looked up): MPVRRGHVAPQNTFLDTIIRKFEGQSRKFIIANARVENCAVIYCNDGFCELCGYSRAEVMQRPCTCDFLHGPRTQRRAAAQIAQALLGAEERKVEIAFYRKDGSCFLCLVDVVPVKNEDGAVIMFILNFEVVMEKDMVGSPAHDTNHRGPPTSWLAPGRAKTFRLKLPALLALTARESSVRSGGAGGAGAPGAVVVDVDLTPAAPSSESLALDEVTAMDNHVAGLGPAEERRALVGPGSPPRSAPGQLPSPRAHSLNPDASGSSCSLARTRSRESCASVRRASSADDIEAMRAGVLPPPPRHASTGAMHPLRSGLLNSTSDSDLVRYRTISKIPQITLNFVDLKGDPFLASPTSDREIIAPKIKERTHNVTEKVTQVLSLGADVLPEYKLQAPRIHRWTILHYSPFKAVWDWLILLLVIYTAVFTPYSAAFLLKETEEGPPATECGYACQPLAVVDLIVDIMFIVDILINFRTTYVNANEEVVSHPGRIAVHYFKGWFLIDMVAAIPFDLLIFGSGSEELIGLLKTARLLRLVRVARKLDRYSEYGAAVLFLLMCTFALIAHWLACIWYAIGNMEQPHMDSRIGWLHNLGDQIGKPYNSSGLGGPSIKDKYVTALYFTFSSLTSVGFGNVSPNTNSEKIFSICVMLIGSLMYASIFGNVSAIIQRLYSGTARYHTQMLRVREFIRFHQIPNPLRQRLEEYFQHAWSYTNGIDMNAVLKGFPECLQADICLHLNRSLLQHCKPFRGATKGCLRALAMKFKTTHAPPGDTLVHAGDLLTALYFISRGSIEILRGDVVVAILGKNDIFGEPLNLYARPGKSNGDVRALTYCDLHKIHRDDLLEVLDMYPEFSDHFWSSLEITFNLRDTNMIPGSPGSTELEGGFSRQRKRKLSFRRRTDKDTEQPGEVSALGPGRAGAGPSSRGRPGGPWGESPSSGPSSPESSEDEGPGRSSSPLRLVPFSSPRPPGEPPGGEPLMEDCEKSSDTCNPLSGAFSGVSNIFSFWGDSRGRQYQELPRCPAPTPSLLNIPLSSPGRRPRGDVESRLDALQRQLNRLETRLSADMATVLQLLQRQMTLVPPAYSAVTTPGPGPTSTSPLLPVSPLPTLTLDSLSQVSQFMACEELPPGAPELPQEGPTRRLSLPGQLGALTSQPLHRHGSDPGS

Q: `CN(Cc1ccccc1)C(=O)c1cccc(C(=O)N(C)Cc2ccccc2)c1` was tested. Which “hERG current change (%, negative = inhibition) at 10uM” value did it give?
A: -3.07%

Q: Which “hERG current change (%, negative = inhibition) at 10uM” value does the source give for `CCOC(=O)c1c(C)[nH]c(C)c1C(=O)CSc1nnc(-c2ccco2)n1Cc1ccccc1` here?
A: -19.3%

Q: `O=c1c2ccccc2nc(/C=C/c2ccccn2)n1-c1ccccc1` was tested. Which “hERG current change (%, negative = inhibition) at 10uM” value did it give?
A: 10.9%

Q: Which “hERG current change (%, negative = inhibition) at 10uM” value does the source give for `Fc1cccc(CN2CCN(c3nc4nonc4nc3NC3CC3)CC2)c1` here?
A: -10.3%

Q: Which “hERG current change (%, negative = inhibition) at 10uM” value does the source give for `CCCCOc1ccc(C(=O)N/C(=C/C=C/c2ccccc2)C(=O)NCCO)cc1` here?
A: -9.18%

Q: With `COC1=C(Nc2ccccc2OC)C(=O)c2ccccc2C1=O` as the molecule, how does the “hERG current change (%, negative = inhibition) at 10uM” value read?
A: 0.0125%

Q: `Cc1ccc(NC(=O)Nc2cc(Cl)ccc2C2COC(=O)C2=N)cc1` (stereo not shown) was tested. Which “hERG current change (%, negative = inhibition) at 10uM” value did it give?
A: 27.9%

Q: How did the “hERG current change (%, negative = inhibition) at 10uM” value turn out when `O=C(CN1CCc2ccccc2C1)Nc1cc(S(=O)(=O)N2CCOCC2)ccc1N1CCCC1` was run?
A: 0.983%

Q: For `O=C(CSc1ccc2nnc(-c3cccnc3)n2n1)NCc1ccco1`, which “hERG current change (%, negative = inhibition) at 10uM” value is on record?
A: -44.3%

Q: Which “hERG current change (%, negative = inhibition) at 10uM” value does the source give for `Cc1csc(=O)n1CC(=O)OCC(=O)c1c(N)n(CC(C)C)c(=O)n(C)c1=O` here?
A: -10.7%

Q: For `Cc1cc(C[n+]2ncsc2N)c2ncccc2c1.[Br-]`, which “hERG current change (%, negative = inhibition) at 10uM” value is on record?
A: -33.8%

Q: How did the “hERG current change (%, negative = inhibition) at 10uM” value turn out when `Cc1ccc(S(=O)(=O)N(C)C)cc1NC(=O)COC(=O)Cc1ccc(Br)cc1` was run?
A: -56.7%

Q: Which “hERG current change (%, negative = inhibition) at 10uM” value does the source give for `O=P(NS(=O)(=O)c1ccc(Br)cc1)(Oc1ccccc1)Oc1ccccc1` here?
A: 12.2%

Q: Which “hERG current change (%, negative = inhibition) at 10uM” value does the source give for `CCCCN1CC(=O)N2[C@H]3c4ccccc4OC[C@@H]3[C@H](c3ccccc3)[C@]2(C)C1=O` here?
A: -19.9%

Q: How did the “hERG current change (%, negative = inhibition) at 10uM” value turn out when `COc1ccccc1N1CCN(Cc2nc(N)nc(Nc3ccc(C)cc3)n2)CC1` was run?
A: -50.3%

Q: For `Cc1ccc(Cn2c(Cc3ccccc3)nc3ccccc32)cc1`, which “hERG current change (%, negative = inhibition) at 10uM” value is on record?
A: -10.1%

Q: Which “hERG current change (%, negative = inhibition) at 10uM” value does the source give for `CC(C)NC(=O)C(=O)Nc1cc2c3c(c1)CCC(=O)N3CCC2` here?
A: 11.4%

Q: Which “hERG current change (%, negative = inhibition) at 10uM” value does the source give for `N#Cc1c(Nc2cccc(F)c2)sc2c(O)cc(=O)[nH]c12` here?
A: 27.3%

Q: With `Cc1ccc(C(C)C)c(OCCCN2C(=O)NC(C)(C)C2=O)c1` as the molecule, how does the “hERG current change (%, negative = inhibition) at 10uM” value read?
A: -14.3%

Q: `CC(=O)c1ccc(OCC(=O)OC(C)C(=O)NC2CCCCC2C)cc1` (stereo not shown) was tested. Which “hERG current change (%, negative = inhibition) at 10uM” value did it give?
A: 26.9%

Q: `CC(C)(C)OC(=O)CNC(=O)c1nc[nH]c1C(=O)N1CCN(C(=O)OC(C)(C)C)CC1` was tested. Which “hERG current change (%, negative = inhibition) at 10uM” value did it give?
A: -15.8%

Q: How did the “hERG current change (%, negative = inhibition) at 10uM” value turn out when `O=C(NCc1ccccn1)c1cccc(NS(=O)(=O)c2ccc(Br)cc2)c1` was run?
A: -19.8%

Q: `Cc1ccc(-c2nn(-c3cccc(F)c3)cc2CN(Cc2nccn2C)C(C)C)o1` was tested. Which “hERG current change (%, negative = inhibition) at 10uM” value did it give?
A: -21.4%

Q: For `CCCc1cc(N2CCCC(C(=O)Nc3ccc(OC)cc3OC)C2)n2ncnc2n1` (stereo not shown), which “hERG current change (%, negative = inhibition) at 10uM” value is on record?
A: -51.4%

Q: With `O=C(CSc1ncnc2ccccc12)Nc1cc(S(=O)(=O)N2CCCCC2)ccc1Cl` as the molecule, how does the “hERG current change (%, negative = inhibition) at 10uM” value read?
A: 14.4%

Q: For `O=C(CCCCCNC(=O)N1CCn2c1nc1ccccc12)NCCc1ccccc1`, which “hERG current change (%, negative = inhibition) at 10uM” value is on record?
A: 9.42%

Q: How did the “hERG current change (%, negative = inhibition) at 10uM” value turn out when `Cc1csc(SC(C)c2nc3scc(-c4ccccc4)c3c(=O)[nH]2)n1` (stereo not shown) was run?
A: 6.61%

Q: With `Cc1n[nH]c(=S)n1/N=C/c1ccc(Br)o1` as the molecule, how does the “hERG current change (%, negative = inhibition) at 10uM” value read?
A: 12.5%

Q: For `CN(C)c1cc[n+](CC(=O)Nc2ccc(Cl)cc2)cc1.[Cl-]`, which “hERG current change (%, negative = inhibition) at 10uM” value is on record?
A: 7.28%

Q: For `C=CCn1c(SCc2nc3ccccc3c(=O)[nH]2)nc2sc3c(c2c1=O)CCCC3`, which “hERG current change (%, negative = inhibition) at 10uM” value is on record?
A: 2.93%

Q: For `O=C(NCc1ccccn1)c1ccc(Cl)c(S(=O)(=O)N2CCCCCC2)c1`, which “hERG current change (%, negative = inhibition) at 10uM” value is on record?
A: -64.5%

Q: For `Cc1cccc(-n2ccnc2CN2CCN(C(C)C)C(CCO)C2)c1` (stereo not shown), which “hERG current change (%, negative = inhibition) at 10uM” value is on record?
A: -12.3%

Q: For `CCN(CC)c1ccc(/C=N/NS(=O)(=O)c2ccc(CNC(C)=O)cc2)cc1`, which “hERG current change (%, negative = inhibition) at 10uM” value is on record?
A: 13.2%

Q: `Cc1cc(C)c2nc(N3CCC(C(=O)NCCCN4CCCCC4)CC3)sc2c1` was tested. Which “hERG current change (%, negative = inhibition) at 10uM” value did it give?
A: -37.2%

Q: How did the “hERG current change (%, negative = inhibition) at 10uM” value turn out when `CCN(CC(=O)Nc1ccccc1OC)C(=O)c1ccc(N(C)S(=O)(=O)c2ccc(C)cc2)cc1` was run?
A: -62.2%

Q: Which “hERG current change (%, negative = inhibition) at 10uM” value does the source give for `Cc1cc2oc(=O)cc(CN3CCN(C/C=C/c4ccccc4)CC3)c2cc1O` here?
A: -80.9%

Q: Which “hERG current change (%, negative = inhibition) at 10uM” value does the source give for `O=C(CN(C1CCCCC1)S(=O)(=O)c1ccc(Cl)cc1)N1CCOCC1` here?
A: -59.5%

Q: `NC1=NC(=O)C(CC(=O)c2ccc(Cl)cc2)S1` (stereo not shown) was tested. Which “hERG current change (%, negative = inhibition) at 10uM” value did it give?
A: 1.23%

Q: Which “hERG current change (%, negative = inhibition) at 10uM” value does the source give for `CC(C)(CC(=O)O)CC(=O)N1CCN(c2nc3ccc(Cl)cc3s2)CC1` here?
A: 14.2%

Q: With `CC(C)(C)C1CCC(OC(=O)C[N+]2(C)CCCCC2)CC1.[I-]` (stereo not shown) as the molecule, how does the “hERG current change (%, negative = inhibition) at 10uM” value read?
A: 23.1%

Q: Which “hERG current change (%, negative = inhibition) at 10uM” value does the source give for `CC1C(=O)N2CCCc3cc(NC(=O)C4CCCCC4)cc1c32` (stereo not shown) here?
A: 4.17%

Q: With `CCC(CO)NCc1ccc2c(c1)n(C)c(=O)n2C.Cl` (stereo not shown) as the molecule, how does the “hERG current change (%, negative = inhibition) at 10uM” value read?
A: 17.4%

Q: For `Cc1cc(OC(C)C(=O)N(Cc2ccco2)C2CCS(=O)(=O)C2)cc(C)c1Cl` (stereo not shown), which “hERG current change (%, negative = inhibition) at 10uM” value is on record?
A: -1.99%

Q: `CCOC(=O)COc1cccc2c(=O)n(CC(=O)N3CCN(C(=O)OCC)CC3)ccc12` was tested. Which “hERG current change (%, negative = inhibition) at 10uM” value did it give?
A: 7.65%

Q: `O=C(O)Cn1c(=O)c2c3c(sc2n(Cc2ccccc2)c1=O)CCCC3` was tested. Which “hERG current change (%, negative = inhibition) at 10uM” value did it give?
A: 16.6%

Q: How did the “hERG current change (%, negative = inhibition) at 10uM” value turn out when `O=C(Nc1ccc(C(=O)O)cc1)/C(=C\c1ccco1)NC(=O)c1ccccc1` was run?
A: 21.2%

Q: For `Cc1ccc(OCCn2cnc3cc([N+](=O)[O-])ccc3c2=O)cc1`, which “hERG current change (%, negative = inhibition) at 10uM” value is on record?
A: -8.19%

Q: How did the “hERG current change (%, negative = inhibition) at 10uM” value turn out when `Cc1ccc(C)n1CCN1CCN(C(=O)c2ccc(Cl)cc2)CC1` was run?
A: -50.3%

Q: With `COc1ccc(/C=N/n2cncn2)cc1Cn1cc([N+](=O)[O-])cn1` as the molecule, how does the “hERG current change (%, negative = inhibition) at 10uM” value read?
A: -32.1%

Q: For `O=C(CNC(=O)OCc1ccccc1)NC1CCCCCCC1`, which “hERG current change (%, negative = inhibition) at 10uM” value is on record?
A: -2.67%

Q: How did the “hERG current change (%, negative = inhibition) at 10uM” value turn out when `O=C(NCc1ccncc1)C1CCN(S(=O)(=O)c2cc(Cl)ccc2Cl)CC1` was run?
A: -18.9%

Q: For `O=C(CCNC(=O)c1ccc([N+](=O)[O-])cc1)Nc1cccc(S(=O)(=O)N2CCOCC2)c1`, which “hERG current change (%, negative = inhibition) at 10uM” value is on record?
A: -31.7%

Q: Which “hERG current change (%, negative = inhibition) at 10uM” value does the source give for `O=C(Nc1ccccc1)c1ccc(NCCN2C(=O)CCC2=O)c([N+](=O)[O-])c1` here?
A: 10.9%

Q: How did the “hERG current change (%, negative = inhibition) at 10uM” value turn out when `COc1ccc(N2CCN(CCNC(=O)C3CCN(S(=O)(=O)c4cccs4)CC3)CC2)cc1` was run?
A: -50.7%

Q: `CCOc1ccc(CN2CCN(Cc3cccn3-c3ncccn3)CC2CCO)cc1` (stereo not shown) was tested. Which “hERG current change (%, negative = inhibition) at 10uM” value did it give?
A: -78.3%

Q: How did the “hERG current change (%, negative = inhibition) at 10uM” value turn out when `COc1ccc(C(=O)N/C(=C\c2cn(C)c3ccccc23)C(=O)N2CCOCC2)cc1` was run?
A: -10.9%

Q: How did the “hERG current change (%, negative = inhibition) at 10uM” value turn out when `Cc1cccc(CN2CCCC(C(=O)c3cccc(OC(C)C)c3)C2)n1` (stereo not shown) was run?
A: -40%

Q: How did the “hERG current change (%, negative = inhibition) at 10uM” value turn out when `CCCC(=O)N1CCN(c2ccc(NC(=O)c3cccs3)cc2Cl)CC1` was run?
A: -66.8%
